Test [1] can be described thus: Nuclear factor erythroid 2-related factor 2/antioxidant responsive element (Nrf2/ARE) small molecule agonists: qHTS cell viability counter screen in human keratinocytes (AID 1919968; active = well fitted curve in the direction sought with a large enough effect in the repeat runs; an effect the other way counts as inactive or inconclusive; also: nearly all actives have a fitted effect of over 55% in size). In a few lines: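 HaCaT ARE reporter line, 1,500 cells/well; 5 h settle, 37 C/5% CO2; cpd in DMSO pinned; 23 h exposure; CellTiter-Fluor, 1 h; fluorescence.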
Test [2] deals with KiSS-1 receptor (Homo sapiens) (UniProt Q969F8). The test can be described thus: Human kisspeptin (KISS1R) small molecule agonists, calcium flux assay in KISS1R-HEK293 cells (AID 1920064; active = well fitted curve in the direction sought with a large enough effect in the repeat runs; an effect the other way counts as inactive or inconclusive). In a few lines:
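Stable human KISS1R HEK293 line; 18 h plating, 37 C/5% CO2; calcium dye 1 h 37 C; compound pin transfer; kinetic fluorescence Ex/Em 480/540, 3 min.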

Test [3] in a line: G protein-coupled receptor (GPCR) small molecule agonists, calcium flux assay: HEK293 wild type cell line counter screen (AID 1920065). In short, it runs like this:
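Kinetic fluorescence at Ex/Em 480/540, recorded every second over 3 min, served as the read-out after compound addition. Each compound was tested at 15 concentrations in triplicate on cells pre-loaded with calcium dye for 1 h.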
In general terms: Calcium flux is commonly read through the fluorescence of an indicator in the cells.

A short description of test [4]: p53 small molecule agonists, cell-based qHTS assay with human liver microsomes (AID 1963577). In a few lines: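 Compounds act here after metabolic activation: human liver microsomes and NADPH, both at 0.5 mg/mL final, were co-added to p53RE-bla cells. Incubation ran 16 h at 37 C, followed by LiveBLAzer detection.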
A general note: Quantitative high-throughput screening tests each substance at several concentrations.

Test [5] in a line: p53 small molecule agonists, cell-based qHTS assay with human liver microsomes: qHTS cell viability counter screen (AID 1963579). Also: nearly all actives have a fitted effect of over 45% in size. In a few lines: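 Cells carrying the p53 response-element beta-lactamase reporter are treated for 16 h at 37 C with test compounds in the presence of human liver microsomes and NADPH (both 0.5 mg/mL final); ATP-based CellTiter-Glo luminescence then reports viability.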

The nature of test [6]: p53 small molecule agonists, cell-based qHTS assay with rat liver microsomes: qHTS cell viability counter screen (AID 1963580). Also: nearly all actives have a fitted effect of over 45% in size. In a few lines:
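Viability is assessed in parallel with the p53 reporter read: HCT-116 p53RE-bla cells receive compounds plus rat microsomes and NADPH (0.5 mg/mL final apiece), incubate 16 h at 37 C, and then CellTiter-Glo luminescence is recorded.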

Test [7] can be described thus: p53 small molecule agonists, cell-based qHTS assay: qHTS cell viability counter screen (AID 1963581). Also: nearly all actives have a fitted effect of over 45% in size. In a few lines: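 HCT-116 p53RE-bla cells, 4,000/well, plated 5 h before compound pin transfer; 16 h at 37 C; bla substrate 2 h RT; then CellTiter-Glo, 30 min RT, luminescence.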
Test [8] is described as follows: p53 small molecule agonists, cell-based qHTS assay (AID 1963582; active = well fitted activation curve with a large enough effect in the signal ratio in the repeat runs, not every such curve was filed as active; the % refers to the signal ratio). In short, it runs like this: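 Reporter line: p53RE-bla. Pre-incubation 5 h, 37 C, 5% CO2; compound (DMSO, pin tool) 16 h, 37 C; B/G FRET substrate 2 h RT; fluorescence intensity read.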
Test [9] concerns the target 5-hydroxytryptamine receptor 2A (Homo sapiens) (UniProt P28223). Description: 5-hydroxytryptamine receptor 2A (HTR2A) small molecule antagonists, cell-based qHTS assay (AID 1963586). Also: nearly all actives have a fitted effect of over 45% in size. In short, it runs like this:
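Antagonist-mode intracellular calcium assay: DOI (4 nM) added after 5 min compound pre-incubation at room temperature to dye-loaded HTR2A-CHO cells. Fluorescence followed for 3 min, sampled every second.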

For test [10] the target is unchanged. The test can be described thus: 5-hydroxytryptamine receptor 2A (HTR2A) small molecule agonists, cell-based qHTS assay (AID 1963587). Also: nearly all actives have a fitted effect of over 30% in size. In a few lines:
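CHO cells stably expressing human HTR2A, plated 18 h, loaded with calcium dye 1 h at 37 C. Agonist mode: compounds added and intracellular calcium fluorescence recorded kinetically for 2 min at 1 sec intervals.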

For test [11], the target named is Muscarinic acetylcholine receptor M1 (Homo sapiens) (UniProt P11229). The test can be described thus: Cholinergic receptor muscarinic 1 (CHRM1) small molecule antagonists, cell-based qHTS assay (AID 1963588). Also: nearly all actives have a fitted effect of over 40% in size. Also: potency is read from the fitted curve at half-maximal effect. In a few lines: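 CHRM1-CHO calcium-flux assay, antagonist mode. Cells were seeded 18 h, dye-loaded 1 h at 37 C and given compound for 5 min at RT, then acetylcholine was added at 50nM. FDSS fluorescence was read 3 min; 15 concentrations, three runs.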

The target is the same in test [12]. The test can be described thus: Cholinergic receptor muscarinic 1 (CHRM1) small molecule agonists, cell-based qHTS assay (AID 1963589). Also: nearly all actives have a fitted effect of over 35% in size. In a few lines: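 Human M1 in stable CHO line; 18 h plating, 1 h dye load 37 C; cpd added (agonist mode); Ca2+ fluorescence kinetic read, 1 s intervals; 15 conc, 3 runs.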
The nature of test [13]: cAMP Responsive Elements (CRE) small molecule agonists, cell-based qHTS assay (AID 1963590). In short, it runs like this:
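HEK 293T CRE-bla, 2,000 cells/well, 18 h preincubation 37 C/5% CO2; cpds (DMSO) pinned, 3 h; LiveBLAzer B/G FRET substrate, 2 h RT.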

For test [14], the target named is Beta-2 adrenergic receptor (Homo sapiens) (UniProt P07550). Description: Adrenergic beta2 receptor (ADRB2) small molecule antagonists, cell-based qHTS assay (AID 1963592). Also: series mostly up to about 92 µM; nearly all actives have a fitted effect of over 50% in size. In short, it runs like this:
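Cells (CHO, stable ADRB2 overexpression) incubated 18-20hr at 37C; compounds added from DMSO; agonist mix (1nM isoproterenol, 100uM IBMX, 25uM Ro-20-1724) added; 0.5hr RT; d2-cAMP and anti-cAMP-cryptate added; 1hr RT; 665/615 nm read.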

Test [15] addresses D(2) dopamine receptor (Homo sapiens) (UniProt P14416). Description: Dopamine D2 receptor (DRD2) small molecule agonists, cell-based qHTS assay (AID 1963594). Also: nearly all actives have a fitted effect of over 35% in size. In a few lines:
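HEK293 cells stably expressing human DRD2, pre-treated with PDE inhibitor Ro20-1724 (0.1 mM final) and compound 10 min at room temperature, then stimulated with NKH477 (200nM […]) for 30 min. cAMP read by HTRF (665/620 nm).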

Test [16] in a line: p53 small molecule agonists, cell-based qHTS assay with rat liver microsomes (AID 1963578). In short, it runs like this:
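Read-out is beta-lactamase reporter fluorescence (LiveBLAzer, 2 h, room temperature, dark) in p53RE-bla cells treated 16 h at 37 C with compound, rat liver microsomes and NADPH, both 0.5 mg/mL final.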

A short description of test [17]: cAMP Responsive Elements (CRE) small molecule antagonists, cell-based qHTS assay (AID 1963591; active = well fitted inhibition curve with a large enough effect in the signal ratio in the repeat runs, not every such curve was filed as active; the % refers to the signal ratio). In a few lines: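 Beta-lactamase reporter read by FRET substrate (LiveBLAzer B/G) after 2 h at room temperature. CRE-bla HEK293T cells had received compound plus 0.25 uM (final) NKH477 for 3 h at 37 °C.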
Test [18] concerns the target D(2) dopamine receptor (Homo sapiens) (UniProt P14416). Description: Dopamine D2 receptor (DRD2) small molecule antagonists, cell-based qHTS assay (AID 1963595; active = well fitted inhibition curve with a large enough effect in the signal ratio in the repeat runs, with a control signal flat; the % refers to the signal ratio). In short, it runs like this:
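Antagonism was scored as restored cAMP in HEK293-DRD2 cells. These cells were stimulated with 200 nM NKH477 and 12 nM quinpirole for 30 min at room temperature, in the presence of 0.1 mM Ro20-1724.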

Test [19] concerns the target Beta-2 adrenergic receptor (Homo sapiens) (UniProt P07550). The test can be described thus: Adrenergic beta2 receptor (ADRB2) small molecule agonists, cell-based qHTS assay (AID 1963593).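 Also: CHO cells stably overexpressing human ADRB2.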 In short, it runs like this: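 CHO cells stably over-expressing ADRB2 were plated overnight at 37C, then dosed with compounds plus a stimulation mix containing 100uM IBMX and 25uM Ro-20-1724 for 0.5hr at room temperature. cAMP was measured by HTRF competition, 1hr.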

Records with an inconclusive call do not appear. Calls of active or inactive are those of the source. Unless noted, calls follow the shape of the full dose curve.

Chain of 5-hydroxytryptamine receptor 2A (Homo sapiens) (P28223 whole entry, looked up): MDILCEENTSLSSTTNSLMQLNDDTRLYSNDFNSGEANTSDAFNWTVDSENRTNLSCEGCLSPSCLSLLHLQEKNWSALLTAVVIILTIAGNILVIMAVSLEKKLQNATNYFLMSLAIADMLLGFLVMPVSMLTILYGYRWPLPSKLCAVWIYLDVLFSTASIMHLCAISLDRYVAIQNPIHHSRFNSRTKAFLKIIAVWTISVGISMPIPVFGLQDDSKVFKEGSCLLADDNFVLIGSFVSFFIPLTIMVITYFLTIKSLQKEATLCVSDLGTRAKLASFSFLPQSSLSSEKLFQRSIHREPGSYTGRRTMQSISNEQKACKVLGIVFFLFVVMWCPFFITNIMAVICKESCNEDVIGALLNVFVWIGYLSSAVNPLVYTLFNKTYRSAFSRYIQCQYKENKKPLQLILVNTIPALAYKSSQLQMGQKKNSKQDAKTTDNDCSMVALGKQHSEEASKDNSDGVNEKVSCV
Chain of D(2) dopamine receptor (Homo sapiens) (P14416 whole entry, looked up): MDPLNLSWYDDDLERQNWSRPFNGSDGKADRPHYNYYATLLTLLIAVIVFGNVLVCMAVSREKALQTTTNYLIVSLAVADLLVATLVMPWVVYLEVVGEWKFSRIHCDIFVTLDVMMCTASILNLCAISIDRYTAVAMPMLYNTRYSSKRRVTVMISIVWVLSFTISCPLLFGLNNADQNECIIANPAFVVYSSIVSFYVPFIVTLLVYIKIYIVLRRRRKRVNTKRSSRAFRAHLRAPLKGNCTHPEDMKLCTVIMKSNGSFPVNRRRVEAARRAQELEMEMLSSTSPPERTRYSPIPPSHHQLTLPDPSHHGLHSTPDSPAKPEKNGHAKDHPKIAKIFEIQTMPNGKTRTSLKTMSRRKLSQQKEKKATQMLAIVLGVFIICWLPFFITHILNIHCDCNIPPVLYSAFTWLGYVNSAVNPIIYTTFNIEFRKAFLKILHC
Chain of KiSS-1 receptor (Homo sapiens) (Q969F8 whole entry, looked up): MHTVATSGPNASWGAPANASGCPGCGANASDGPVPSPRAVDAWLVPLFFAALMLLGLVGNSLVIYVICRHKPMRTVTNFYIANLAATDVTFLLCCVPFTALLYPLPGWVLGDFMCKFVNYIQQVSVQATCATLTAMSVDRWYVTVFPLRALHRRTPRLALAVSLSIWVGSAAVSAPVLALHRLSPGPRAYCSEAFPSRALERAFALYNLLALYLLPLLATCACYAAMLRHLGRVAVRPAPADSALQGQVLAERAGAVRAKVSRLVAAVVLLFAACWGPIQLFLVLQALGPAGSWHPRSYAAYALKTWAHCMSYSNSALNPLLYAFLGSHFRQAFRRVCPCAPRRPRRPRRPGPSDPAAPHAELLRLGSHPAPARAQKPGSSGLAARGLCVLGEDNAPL
Chain of Beta-2 adrenergic receptor (Homo sapiens) (P07550 whole entry, looked up): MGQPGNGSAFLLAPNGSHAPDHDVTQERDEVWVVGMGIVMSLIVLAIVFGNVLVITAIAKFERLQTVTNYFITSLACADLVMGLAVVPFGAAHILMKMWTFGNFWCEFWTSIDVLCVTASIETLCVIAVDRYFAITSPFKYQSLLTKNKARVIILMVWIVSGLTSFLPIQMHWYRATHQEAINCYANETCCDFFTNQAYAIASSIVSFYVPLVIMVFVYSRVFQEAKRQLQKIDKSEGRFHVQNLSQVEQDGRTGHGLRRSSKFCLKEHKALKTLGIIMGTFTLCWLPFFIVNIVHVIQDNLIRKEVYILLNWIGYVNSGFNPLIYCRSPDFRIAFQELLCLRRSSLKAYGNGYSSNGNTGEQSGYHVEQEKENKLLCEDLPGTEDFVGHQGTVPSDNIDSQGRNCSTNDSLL
Chain of Muscarinic acetylcholine receptor M1 (Homo sapiens) (P11229 whole entry, looked up): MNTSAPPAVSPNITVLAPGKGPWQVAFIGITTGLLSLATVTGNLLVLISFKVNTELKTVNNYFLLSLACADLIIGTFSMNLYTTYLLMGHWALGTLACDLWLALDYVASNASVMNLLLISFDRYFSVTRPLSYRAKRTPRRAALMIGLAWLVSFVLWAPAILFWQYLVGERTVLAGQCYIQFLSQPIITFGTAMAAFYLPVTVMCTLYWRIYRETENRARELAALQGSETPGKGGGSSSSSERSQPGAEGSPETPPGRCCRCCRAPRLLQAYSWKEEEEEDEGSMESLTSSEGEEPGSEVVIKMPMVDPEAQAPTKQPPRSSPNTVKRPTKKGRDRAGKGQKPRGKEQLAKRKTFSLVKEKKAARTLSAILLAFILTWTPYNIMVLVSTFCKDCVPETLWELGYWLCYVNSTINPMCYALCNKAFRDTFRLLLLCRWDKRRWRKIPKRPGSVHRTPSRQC

On to `COc1cccc(C=O)c1`, for which the Potency entry in test [1], in test [2], in [3], in test [4], in [5] and in [6] was “inactive” in each case. For the same compound, the Potency result in test [7], in [8], in test [9], in [10], in test [11] and in [12] was “inactive” throughout. For the same compound, the Potency entry in test [13], in [14] and in [15] was “inactive” throughout.

In the case of `O=[N+]([O-])c1ccccc1-c1ccccc1`, the Potency result in [1], in test [2], in test [3], in test [4], in [16] and in test [5] was “inactive” each time. Besides, the Potency entry in test [7], in [8], in [9], in test [10], in test [12] and in test [13] was “inactive” in each case. Further, the Potency result in [17], in test [14], in test [15] and in [18] was “inactive” each time.

Turning to `CCOP(=S)(OCC)Oc1cnc2ccccc2n1`, the Potency result in test [1], in [2], in [3], in test [16], in test [5] and in test [6] was “inactive” throughout. Besides, the Potency entry in test [7], in [8], in test [9], in test [10], in test [11] and in test [12] was “inactive” in each case. In addition, the Potency result in test [13], in [17], in test [19] and in test [18] was “inactive” throughout.

On to `Nc1ccc(-c2ccc(N)c(N)c2)cc1N`, for which the Potency entry in [1], in test [2], in test [3], in test [5], in [6] and in test [7] was “inactive” in each case. In addition, the Potency result in test [9], in test [10], in test [11], in test [12], in test [17] and in [14] was “inactive” each time. In addition, the Potency entry in [15] and in test [18] was “inactive” throughout.

For `Oc1c(Br)cc(Br)cc1Br`, the Potency entry in [1], in test [2], in test [5], in [6], in test [7] and in test [9] was “inactive” each time. Moreover, the Potency entry in test [10], in test [11], in test [12], in [13], in test [17] and in [14] was “inactive” each time. For the same compound, in test [15], the Potency result is “inactive”.

Regarding `CCCC(C)(COC(N)=O)COC(N)=O`, the Potency entry in test [1], in test [2], in test [3], in [16], in test [5] and in [6] was “inactive” throughout. Besides, the Potency entry in [8], in test [10], in test [13], in [17], in [14] and in test [19] was “inactive” in each case. For the same compound, the Potency entry in test [15] and in [18] was “inactive” each time. For the same compound, in [11], the Potency is 19.9 nM (active).

As for `CCOC(=O)CC(SP(=O)(OC)OC)C(=O)OCC` (stereo unspecified), the Potency result in test [1], in test [2], in test [3], in [5], in [6] and in test [7] was “inactive” throughout. Besides, the Potency result in test [8], in [9], in test [10], in test [11], in test [12] and in test [13] was “inactive” in each case. Further, the Potency entry in test [17], in test [14], in test [15] and in test [18] was “inactive” throughout.

Consider `NCC(O)c1ccc(O)cc1` (stereo unspecified), for which the Potency result in test [1], in test [2], in [3], in test [4], in test [5] and in test [6] was “inactive” throughout. Moreover, the Potency result in test [8], in test [9], in test [11], in [12], in test [13] and in test [17] was “inactive” throughout. For the same compound, the Potency result in [14], in test [19], in test [15] and in test [18] was “inactive” throughout.
